Many of the other results were omitted from the sample, so hits are more common in it than they were.
ERK EGF inh: qHTS Assay for Inhibitors of the ERK Signaling Pathway using a Homogeneous Screening Assay; Stimulation with EGF; Potency, µM (titrated, usually from 11.5 µM), actives largely listed as inhibitors; HEK293-V1b, EGF-stimulated phospho-ERK AlphaScreen; AID 1454, 2008; 130,000 tested, 0.41% active; active = well fitted inhibition curve with a large enough effect; also: nearly all actives have a fitted effect of over 55% in size
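EGF-stimulated (25 nM, 5 min) phospho-ERK in HEK293 cells stably expressing V1b, cells pretreated 30 min with compound at 37C. Homogeneous AlphaScreen read on lysates.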
Large screens that a line does not name were inactive.

CC(C)c1c(O)ccc2c1CCC1[C@@](C)(CO)CCC[C@@]21C (stereo not given in full)	none
O=C(Nc1ccccc1)N1CCC2(CC1)CCN(S(=O)(=O)c1ccccc1)CC2	none
C[C@H]1C=C2C=C[C@H](C)[C@H](CC[C@@H]3C[C@@H](O)CC(=O)O3)[C@H]2[C@@H](OC(=O)[C@@H](C)CCO)C1	none
COC(=O)[C@H](COC(C)(C)C)NC(=O)O[C@H]1C(=O)c2cc(OC)ccc2O[C@@H]1c1ccc(OC)c(Br)c1	none
COc1ccc2[nH]c3c(=O)n(CCCN4CCOCC4)cnc3c2c1	none
Cc1cc(/C=C2\NC(=S)N(C)C2=O)ccc1N1CCCC1	none
CCOc1ccc(NC(C)=O)cc1	none
COc1ccc(C(=O)N2CCC3(CC2)CN(c2ccccc2)C3)cc1	none
Cc1cc(C)c(N2C(=O)C3C4CC(=O)C(c5ccccc54)C3C2=O)c(C)c1 (stereo not given)	none
C[C@H]1C2=C3C(CC[C@H]4C(OCc5ccc(F)cc5C(F)(F)F)OC[C@](C)([C@@H]34)N(C(=O)OC(C)(C)C)C2)C(CO)C1CO (stereo not given in full)	none
CC(=O)Oc1ccc2c(c1C(C)C)CCC1C(C)(C)CCC[C@@]21C (stereo not given in full)	none
O=C(c1ccncc1)N1CCC2(CCCN(c3ccncc3)C2)CC1	none
COC(=O)c1ccc(C(NC(=O)OCc2ccccc2)/C(C)=C/[C@@H](C)C(=O)N2CCN(C)CC2)cc1 (stereo not given in full)	none
COc1cc(NC(=O)O[C@@H]2C(=O)c3cc(Br)ccc3O[C@H]2c2ccc3c(c2)OCO3)cc(OC)c1OC	none
COCCCN1C(=O)CS/C1=N\S(=O)(=O)c1ccccc1	none
O=C1C=C(Nc2ccc(Cl)cc2)CC(c2ccco2)C1 (stereo not given)	none
CN1/C(=C\C=C2/SC(=S)NC2=O)C(C)(C)c2ccccc21	ERK EGF inh 25.1µM
CN1/C(=C\C(=S)NC(=O)c2ccc([N+](=O)[O-])cc2)C(C)(C)c2ccccc21	none
COc1cccc2[nH]c3c(N4CCc5ccccc5C4)ncnc3c12	ERK EGF inh 22µM
COc1ccc(-c2nnc(SCC(=O)O)n2C)cc1OC	none
COc1ccc2nc(N=Nc3ccc(O)c4ccccc34)sc2c1	ERK EGF inh 7.08µM
Cc1cc2ccccn2c1C(=O)c1ccc(NN)c([N+](=O)[O-])c1	ERK EGF inh 25.1µM
CCN(CC)S(=O)(=O)c1cccc(NC(=O)c2ccc(Br)cc2)c1	ERK EGF inh 14.1µM
CC(C)(C)[C@]1(O)CCN2CC3c4ccccc4CCc4cccc(c43)[C@@H]2C1 (stereo not given in full)	none
CCCCN1C(=O)c2ccc(C(=O)Nc3ccc(C)c(S(=O)(=O)N(C)C)c3)cc2C1=O	ERK EGF inh 25µM
CCCCCn1c(=N)n(CC(O)COc2ccccc2OC)c2ccccc21 (stereo not given)	none
Cc1nc2ccc(S(=O)(=O)Nc3ccc(-c4nc5cccnc5s4)cc3)cc2s1	none
CCNC(=S)Nc1cccc(S(=O)(=O)Nc2ccccc2OC)c1	none
Cc1ccc2c(c1)C(=O)[C@]1(O)CCN(c3ccccc3)C1=N2	none
CC(OC(=O)C1CCCCC1)c1nc2ccccc2[nH]1 (stereo not given)	none
COc1ccc(Nc2c([N+](=O)[O-])ccc3c2=NC2(CCCCC2)N=3)cc1	ERK EGF inh 14µM
COc1ccc(C(=O)N2CCC3(CCN(Cc4ccccc4OC)CC3)CC2)cc1	none
CCC(CC)=NNc1ccc([N+](=O)[O-])cc1[N+](=O)[O-]	none
COc1ccc(C2=C(Nc3ccccc3)c3ccccc3C2=O)cc1	none
COc1ccc(C)cc1-n1c(=O)c2ccccc2c2ccccc2c1=O	none
O=C1C=C(Nc2ccc(Cl)cc2)CC(c2ccc(Cl)cc2)C1 (stereo not given)	ERK EGF inh 14µM
COC(=O)[C@@]1(Cc2ccccc2)[C@H]2c3cc(C(=O)N(C)C)n(CCF)c3C[C@H]2CN1C(=O)c1ccccc1	none
Cc1ccc(NC(=O)COC(=O)CN2C(=O)c3ccccc3C2=O)cc1S(=O)(=O)N(C)C	none
O=C(c1ccc(-n2cccn2)cc1)N1CCc2ccccc2C1	none
C=CCOC(=O)N[C@H](/C(C(=O)OC)=C(\C)NCc1ccccc1)c1cccc(F)c1	none
Cc1onc(-c2ccccc2)c1C(=O)N/N=C/c1ccco1	none
CC1=NN(c2ccc(C(=O)OC(C)C)cc2)C(=O)/C1=C\C=C\c1ccco1	none
COc1ccc2nc(N=NC3=C(O)CC(C)(C)CC3=O)sc2c1	none
CCc1cc2c(=O)c(-c3ccc4c(c3)OCCO4)coc2cc1OS(C)(=O)=O	none
COc1cccc2[nH]c3c(N4CCC5(CC4)OCCO5)ncnc3c12	none
CN1C(=CC=C2C=C(I)C(=O)C(I)=C2)C(C)(C)c2ccccc21	ERK EGF inh 12.6µM
CC(C)Oc1ncnc2c1[nH]c1ccccc12	none
Cn1c(=O)c(Nc2ccc(O)cc2)c2c3c(cccc31)C(=O)c1ccccc1-2	ERK EGF inh 28.2µM
CN1/C(=C\C=Nc2cc(S(=O)(=O)N3CCOCC3)ccc2N2CCOCC2)C(C)(C)c2ccccc21	none
CC/C=C\C/C=C\C/C=C\C/C=C\C/C=C\CCC(=O)O[C@H](COCCCCCCCCCCCCCCCC)COP(=O)([O-])OCC[N+](C)(C)C	none
Cc1cccc(Nc2c([N+](=O)[O-])c(=O)n(C)c3ccccc23)c1	none
COc1cccc2c1C(=O)c1c(O)c3c(c(O)c1C2=O)C[C@@](O)(C(=O)CO)C[C@@H]3O[C@H]1C[C@H](N)[C@H](O)[C@H](C)O1	ERK EGF inh 28.2µM
CC(NC(=O)C(=O)N/N=C\c1ccc([N+](=O)[O-])cc1)c1ccccc1 (stereo not given)	none
Cc1cc2ccccn2c1C(=O)c1cc([N+](=O)[O-])cc([N+](=O)[O-])c1	ERK EGF inh 28.2µM
Cc1ccc(/C=N/NC(=O)c2ccccc2OCc2cccc(Br)c2)o1	ERK EGF inh 22.4µM
CC1=C2C(=COC(C)C2C)C(=O)C(C(=O)O)=C1O (stereo not given)	none
COc1ccccc1CN1CC2(CCN(C(=O)c3cccc(F)c3)CC2)C1	none
C=C1C2=CC(=O)OC(c3ccoc3)[C@]2(C)CCC1[C@]1(C)C=CC(=O)C(C)(C)C1CC(=O)OC (stereo not given in full)	none
CC(=O)Nc1ccc(C(=O)OCC(=O)/C(C#N)=C(\C)N)cc1	none
c1ccc(-c2nc(-c3cccc4ccccc34)c(Nc3ccc4ccccc4c3)o2)cc1	none
COC(=O)[C@H]1Cc2c([nH]c3ccccc23)CN1C(=O)COc1ccc2c(C)cc(=O)oc2c1	none
O=[N+]([O-])c1ccc(N/N=C2\CC3CC=CC23)cc1 (stereo not given)	none
O=C(N/N=C/c1ccccc1C(=O)O)c1ccc(COc2cccc3cccnc23)cc1	none
O=C(c1ccco1)N1CCC2(CCCN(C(c3ccccc3)c3ccccc3)C2)CC1	none
O=[N+]([O-])c1ccc(N/N=C2\CC3CC=CC23)c([N+](=O)[O-])c1 (stereo not given)	ERK EGF inh 14µM
COc1ccc(Nc2ccc(S(=O)(=O)N3CCCCCC3)cc2[N+](=O)[O-])cc1	ERK EGF inh 20µM
CCNS(=O)(=O)c1ccc(NC(=O)Cn2cc([N+](=O)[O-])cn2)cc1	none
Cc1ccc(C2CC(=O)C=C(Nc3ccc(Cl)cc3)C2)cc1 (stereo not given)	none
Cc1ccc(-c2csc(N/N=C/c3ccco3)n2)c(C)c1	none
O=C1C(Cl)=C(NCCN2CCCCC2)C(=O)c2ccccc21	none
O=C(O)C=Cc1ccc(Cn2ccnc2)cc1	none
O=S(=O)(Nc1cccc(-c2nc3cccnc3s2)c1)c1ccc2c(c1)CCCC2	none
O=S(=O)(c1ccccc1)N1CCC[C@@]2(CCN(Cc3cc(C(F)(F)F)cc(C(F)(F)F)c3)C2)C1	none
CCOC(=O)c1cnc2c(cnn2CC)c1NN=C(C)C	none
Cc1ccc(C(=O)NN2C(=O)/C(=C/c3cn(C)c4ccccc34)SC2=S)cc1	none
COc1cccc(-n2c(SCC(=O)N3CCCCC3)nc3c([nH]c4ccccc43)c2=O)c1	none
COC(=O)[C@@]1(Cc2ccc(OC)cc2)[C@H]2c3cc(C(=O)N(C)C)n(CCc4c[nH]c5ccc(O)cc45)c3C[C@H]2CN1C(=O)c1ccccc1	none
